# In PubChem BioAssay (NCI):
# About 83,000 compounds went through this panel and 20% of them were active in at least one assay; those are over-represented in the sample as a whole.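 The endpoint reported here, percent growth, reads 100 for growth as untreated, 0 for no net growth and -100 for all cells dead.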 Unmarked numbers belong to inactive results. The source made the active and inactive calls. The calls were made as follows: active = growth percent below 10; inactive = the rest.
# Columns and labels:
# Assay in all cases: NCI-60 one-dose screen, 48 h (100 = growth as untreated, 0 = no growth, -100 = all killed)
# Settings in all cases: 10 µM unless noted
# [1] = system: SR leukemia
# [2] = system: RPMI-8226 leukemia
# [3] = system: OVCAR-8 ovarian
# [4] = system: OVCAR-5 ovarian
# [5] = system: OVCAR-4 ovarian
# [6] = system: SK-OV-3 ovarian
# [7] = system: IGROV1 ovarian
# [8] = system: HS 578T breast
# [9] = system: NCI/ADR-RES ovarian
# [10] = system: T-47D breast
# [11] = system: BT-549 breast
# [12] = system: MDA-MB-435 melanoma
# [13] = system: SW-620 colon
# [14] = system: MCF7 breast
# [15] = system: HCT-116 colon
# [16] = system: HCC-2998 colon
# [17] = system: KM12 colon
# [18] = system: OVCAR-3 ovarian
SMILES,growth [1],growth [2],growth [3],growth [4],growth [5],growth [6],growth [7],growth [8],growth [9],growth [10],growth [11],growth [12],growth [13],growth [14],growth [15],growth [16],growth [17],growth [18]
O=C(N/N=C/c1ccccc1O)c1ccncc1,49.4%,53.9%,52.3%,71.1%,48.9%,63.1%,53.8%,94.3%,38.1%,33.6%,57%,82.5%,66.1%,23.1%,48.7%,64.5%,34.3%,–
c1coc(CNc2c3ccccc3nc3ccccc23)c1,34%,56.6%,47.5%,76.4%,56.2%,70.9%,61.8%,84%,44.8%,69.3%,97.4%,87.6%,42.3%,21.3%,24.1%,–,85.5%,–
CC(C)[C@@]12C[C@@H](OC(=O)C3CO3)[C@@](C)(O1)[C@@H]1CC[C@@H](C)[C@H]1[C@@H]2OC(=O)/C=C/c1ccccc1 (some centres not stated),74.6%,89.1%,22.4%,100%,111%,76.9%,74.6%,-21.2% (active),59.4%,58.8%,77.1%,109%,98.3%,85.7%,85.9%,95%,99.7%,–
CC(CN1CCN(CC(C)Nc2ccnc3cc(Cl)ccc23)CC1)Nc1ccnc2cc(Cl)ccc12 (configuration not stated),-44.1% (active),-32.2% (active),6.74% (active),57.2%,3.26% (active),97.2%,28.2%,9.67% (active),–,–,10.8%,-45.4% (active),5.03% (active),–,-83.2% (active),-5.03% (active),19.8%,-7.9% (active)
O=C(CCl)Nc1cc(O)c2c(c1)C(=O)c1cccc(O)c1C2=O,-35.5% (active),-53.8% (active),-49.5% (active),-40% (active),-1.37% (active),17.1%,-55.6% (active),11.4%,19.1%,-76.4% (active),-48.4% (active),13.5%,-73.8% (active),-49.6% (active),-33.9% (active),-42.3% (active),-45.8% (active),–
O=[N+]([O-])c1ccc(SSc2ccc([N+](=O)[O-])cc2Cl)c(Cl)c1,84.5%,80%,100%,126%,83%,104%,69.6%,90.5%,–,–,97.4%,113%,97.6%,77.3%,91.1%,106%,98%,101%
FC(F)(F)c1nn[nH]n1,104%,89.5%,105%,108%,111%,107%,118%,111%,–,101%,109%,–,112%,97.3%,108%,–,99.6%,104%
COc1ccc(/C=C/c2nc3ccccc3c(=O)n2-c2ccc(C#Cc3ccc(C(C)(C)C)cc3)cc2C)c(OC)c1,42%,52%,110%,120%,97.9%,103%,109%,–,105%,85.5%,99.4%,91.8%,86.7%,105%,69%,97.2%,88.1%,87.5%
NS(=O)(=O)c1ccc(CCn2c(SCC(=O)N/N=C/c3ccccc3O)nc3ccccc3c2=O)cc1,19.9%,32.1%,36.9%,69.2%,83.3%,59.2%,64.4%,37.5%,92.3%,49.2%,53.9%,3.97% (active),26.1%,21.7%,–,86.8%,34%,–
CCN(CC)c1ccc2c(cc1=O)[C@@H](NC(C)=O)CCc1cc(OC)c(OC)c(OC)c1-2,-14.1% (active),14.9%,12.3%,54.1%,48.2%,24.3%,28%,40.5%,85.7%,82.2%,1.73% (active),-43.9% (active),23.3%,14.9%,3.75% (active),22.9%,5.97% (active),–
CCCCCCCCCCCCCCCCCC(=O)OCCCCCCCCCCCCC,116%,95%,109%,113%,113%,114%,106%,122%,–,98.4%,133%,109%,117%,114%,111%,113%,105%,114%
CC(C)c1ccc2c(c1)CCC1C2CCCC1(C)NCc1ccccc1 (configuration not stated),0.88% (active),-35.2% (active),91.5%,53.5%,67.7%,86.4%,84.2%,–,62.7%,–,106%,18.2%,3.49% (active),75.5%,60.3%,-91.3% (active),23.1%,80.4%
CCOC(OCC)c1cnc2nc(NC(C)=O)[nH]c(=O)c2n1,99.9%,106%,102%,101%,107%,106%,101%,102%,–,99.9%,–,105%,103%,96.4%,102%,107%,108%,113%
COc1ccc(Cl)cc1Nc1nc(C(F)(F)F)ccc1C(=O)NN,1.9% (active),4.71% (active),18.9%,40.6%,-4.08% (active),8.79% (active),30.3%,95.8%,9.26% (active),29.4%,20.2%,40.2%,88.6%,90.4%,38.8%,–,38.6%,–
CCCCCCCCCCCCNC(=O)N[C@H](C(=O)N[C@H]1/C=C/CCNC(=O)/C=C/[C@H](C)NC1=O)C(C)C,-22.7% (active),41.1%,11.5%,-83.7% (active),3.35% (active),-42.6% (active),-32.9% (active),49.5%,94.4%,-41.9% (active),-87.2% (active),-40.1% (active),-22.3% (active),14.1%,-85.2% (active),-95.8% (active),-62.4% (active),–
Oc1ccc(-c2nnc3c4[nH]ccc4ncn23)cc1,82.4%,97.7%,99.6%,113%,102%,99.7%,84%,95%,–,93.4%,89.2%,97.5%,108%,92.1%,88.8%,105%,104%,107%
CCCCCCCCN=C(NCCCCCCCC)SCc1cccc2ccccc12,-34.6% (active),-42.1% (active),-92.5% (active),-84.2% (active),-91.7% (active),-96.3% (active),-55.5% (active),-55.3% (active),–,-97.5% (active),-74.8% (active),-95.6% (active),-91.6% (active),-88.9% (active),-83.3% (active),-96.4% (active),-94.1% (active),-97.9% (active)
COC1(OC)C2(Cl)CCC1(Cl)C(Cl)=C2Cl,98.6%,103%,94.6%,105%,103%,104%,106%,99.9%,–,98.3%,117%,99.9%,120%,98%,105%,103%,106%,112%
CCn1c(=O)c(C(=O)NCCCO)c(O)c2ccccc21,105%,122%,103%,116%,100%,115%,108%,92.1%,111%,106%,150%,–,106%,95.2%,104%,139%,120%,–
